Key:
Settings in all cases: concentration: 1 μM, replicates: in singlicate; n = 1
CSF1R = system: CSF1R
CSK = system: CSK
CSNK1A1L = system: CSNK1A1L
CSNK1A1 = system: CSNK1A1
CSNK1D = system: CSNK1D
CSNK1E = system: CSNK1E
CSNK1G1 = system: CSNK1G1
CSNK1G2 = system: CSNK1G2
CSNK1G3 = system: CSNK1G3
CSNK2A1 = system: CSNK2A1
CSNK2A2 = system: CSNK2A2
CTK = system: T1, CTK
T1 construct: gene MATK

DAPK1 = system: DAPK1
DAPK2 = system: DAPK2
DAPK3 = system: DAPK3
DCAMKL1 = system: T2, DCAMKL1
T2 construct: gene DCLK1

DCAMKL2 = system: T3, DCAMKL2
T3 construct: gene DCLK2

DCAMKL3 = system: T4, DCAMKL3
T4 construct: gene DCLK3

DDR1 = system: DDR1
DDR2 = system: DDR2
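Note: KINOMEscan kinase panel screen.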

Row | SMILES | %Inh (CSF1R) | %Inh (CSK) | %Inh (CSNK1A1L) | %Inh (CSNK1A1) | %Inh (CSNK1D) | %Inh (CSNK1E) | %Inh (CSNK1G1) | %Inh (CSNK1G2) | %Inh (CSNK1G3) | %Inh (CSNK2A1) | %Inh (CSNK2A2) | %Inh (CTK) | %Inh (DAPK1) | %Inh (DAPK2) | %Inh (DAPK3) | %Inh (DCAMKL1) | %Inh (DCAMKL2) | %Inh (DCAMKL3) | %Inh (DDR1) | %Inh (DDR2)
1 | Fc1cccc(CSc2nnc(-c3ccc4c(c3)CCO4)o2)c1 | 0% | 0% | 11% | 8% | 0% | 0% | 15% | 10% | 0% | 16% | 33% | 11% | 3% | 0% | 0% | 20% | 0% | 0% | 0% | 16%
2 | O=c1cc(N2CCOCC2)nc2n(Cc3ccc(F)c(Cl)c3)ccn12 [GSK2297099] | 26% | 13% | 6% | 0% | 9% | 52% | 12% | 0% | 34% | 1% | 6% | 0% | 23% | 0% | 23% | 0% | 0% | 0% | 10% | 0%
3 | CN(C)c1cc(-c2ccc3c(N)n[nH]c3c2)nc(N)n1 [GSK2219329] | 2% | 0% | 0% | 0% | 25% | 27% | 0% | 2% | 16% | 0% | 11% | 0% | 0% | 0% | 0% | 9% | 0% | 0% | 0% | 0%
4 | COc1ccc(-n2cnc3c(N)ncnc32)cc1 [SKF-97236] | 0% | 4% | 7% | 33% | 42% | 34% | 13% | 11% | 6% | 12% | 3% | 3% | 13% | 1% | 0% | 13% | 0% | 9% | 10% | 0%
5 | COc1cc(OC)cc(-c2cc3cnc(N)nc3nc2NC(=O)NC(C)(C)C)c1 | 73% | 0% | 0% | 36% | 0% | 0% | 0% | 0% | 32% | 0% | 0% | 1% | 0% | 0% | 0% | 0% | 0% | 0% | 68% | 11%
6 | Cc1ccc(-c2ccc3c(ccc4sc5c(c43)NC[C@@H](C)N=C5N(C)C)n2)cn1 | 0% | 0% | 0% | 6% | 0% | 0% | 0% | 0% | 1% | 0% | 0% | 8% | 0% | 0% | 0% | 9% | 0% | 0% | 0% | 0%
7 | Cl.NS(=O)(=O)c1cccc(Nc2cc(-c3ccc(F)cc3)n[nH]2)c1 [GW824645] | 9% | 0% | 0% | 3% | 0% | 19% | 3% | 0% | 0% | 0% | 20% | 19% | 0% | 0% | 0% | 15% | 44% | 0% | 0% | 45%
8 | COc1cc2nccc(Nc3cccc(Oc4ccccc4)c3)c2cc1OC.Cl [GW284543] | 0% | 11% | 12% | 0% | 0% | 5% | 0% | 0% | 26% | 0% | 4% | 10% | 0% | 0% | 0% | 11% | 0% | 23% | 17% | 9%
9 | O=C(NCCNc1ccnc(Nc2ccc(F)cc2)n1)Nc1ccc2c(c1)OCO2 [GSK1379882] | 18% | 2% | 0% | 0% | 2% | 42% | 3% | 0% | 22% | 3% | 16% | 0% | 19% | 8% | 26% | 0% | 0% | 0% | 0% | 18%
10 | Nc1ncnc2c1ncn2-c1cccc(F)c1 [SKF-97560] | 20% | 0% | 0% | 16% | 26% | 0% | 0% | 13% | 0% | 28% | 0% | 22% | 0% | 0% | 8% | 0% | 11% | 0% | 18% | 30%
11 | COc1cccc(C2=C(N(C)c3ccccc3)C(=O)NC2=O)c1 [SB-334865] | 4% | 0% | 1% | 0% | 15% | 2% | 1% | 0% | 2% | 0% | 3% | 0% | 6% | 0% | 14% | 18% | 0% | 16% | 0% | 22%
12 | FC(F)(F)c1ccc(-c2ncn(CCCN3CCOCC3)c2-c2ccncc2)cc1 [SB-217780] | 25% | 18% | 33% | 21% | 0% | 0% | 0% | 0% | 12% | 20% | 5% | 0% | 14% | 5% | 15% | 13% | 35% | 4% | 5% | 0%
13 | COc1cc2nccc(Nc3ccc(OCc4ccc(NC(C)=O)cc4)cc3)c2cc1OC.Cl [GW440135] | 73% | 0% | 15% | 0% | 0% | 16% | 0% | 0% | 15% | 5% | 0% | 20% | 0% | 10% | 1% | 4% | 0% | 0% | 0% | 45%
14 | COc1cc(Nc2nccc(N3CCC(NC(=O)C4COc5ccccc5O4)C3)n2)cc(OC)c1OC (stereo not drawn) [GSK1379761] | 20% | 0% | 0% | 0% | 0% | 0% | 3% | 0% | 2% | 0% | 0% | 0% | 0% | 20% | 11% | 0% | 0% | 0% | 1% | 61%
15 | CCc1nc(-c2cccc(C)c2)c(-c2ccncc2)s1 | 0% | 0% | 12% | 58% | 68% | 70% | 0% | 10% | 12% | 4% | 0% | 0% | 11% | 0% | 9% | 30% | 2% | 4% | 30% | 17%
